# Test results: PubChem BioAssay AID434955 (Southern Research Specialized Biocontainment Screening …, 2010)
# Several values for one entry are separate records, joined by “and”; a condition that tells them apart may be missing. Identical values can stand only once. Out of some 330,000 compounds screened, about 880 (0.27%) were called active. Another 1% or so got no clear call; they are omitted. The rule behind the calls is not given here. These entries were drawn from the full list.
# Assay: beta-lactam sensitization of Mtb H37Rv, H37Rv (AID 434955);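 note: growth measured after seven days incubation then overnight dye step; 0% = bacteria only wells and 100% = bacteria with antibiotic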
# Details: M. tuberculosis H37Rv growth with meropenem, percent inhibition, at 25 µM
# [1] = measured here: primary screen without meropenem
Compound,inhibition (stronger effect = higher value),inhibition [1]
COc1ccc(OC)c(NC(=O)c2cccc(S(=O)(=O)N3CCN(C(C)=O)CC3)c2)c1,1.25% (inactive),1.6%
CCc1nn(CCCN2CCN(c3cccc(Cl)c3)CC2)c(=O)n1CCOc1ccccc1,-2.61% (inactive) and 5.29% (inactive),51.1% and 50%
COc1ccc(C)c(Cn2c(-c3nonc3N)nc3ccccc32)c1,-3.23% (inactive),-5.86%
C=CCSc1ccc(S(=O)(=O)N2CCN(C)CC2)cn1,-0.58% (inactive),5.36%
Cc1ccc(C(=O)NN(CCC#N)C2=NS(=O)(=O)c3ccccc32)cc1,-5.01% (inactive),-4.15%
CC(NC(=S)NC1CCCCC1)C(c1ccccc1)N1CCOCC1 (stereo unspecified),-1.18% (inactive),-9.18%
COC(=O)N/N=C/c1c[n+]([O-])c2ccccc2[n+]1[O-],99.7% (inactive),100%
Nn1c(SCC(=O)NC2CCCc3ccccc32)nnc1C1CC1 (stereo unspecified),-6.27% (inactive),-8.89%
Cn1nnnc1-c1cc(Cl)cc(Cl)c1,-6.9% (inactive),-5.1%
FC(F)(F)COc1nc(N2CCCCC2)nc(N2CCNCC2)n1,-3.65% (inactive),-3.73%
Cc1ccc(S(=O)(=O)N(C)c2ccc(OCC(=O)OCc3ccc(C#N)cc3)cc2)cc1,94.4% (inactive),93.2%
O=C(c1cc(-c2ccc(Cl)cc2)on1)N1CCN(c2ccccc2)CC1,4.32% (inactive),0.26%
Nc1c(N(CCO)C(=O)C2CCCCC2)c(=O)[nH]c(=O)n1Cc1ccccc1,1.76% (inactive),-2.9%
Cc1ccc(N2CC(C(=O)Nc3cc(Cl)ccc3-n3cncn3)CC2=O)cc1 (stereo unspecified),-7.41% (inactive),3.62%
COCCNC(=O)C(c1ccc(O)cc1)N(C(=O)CCC(=O)Nc1nccs1)c1ccc(C)cc1 (stereo unspecified),-3.29% (inactive),-1.6%
O=C(Cn1cnc2c(cnn2-c2ccc(F)cc2)c1=O)NCCc1ccccc1,8.42% (inactive),5.1%
CCOC(=O)C1CCN(C(=O)Cc2c(C(=O)O)[nH]c3ccccc23)CC1,11.4% (inactive),8.1%
COCc1cc(C)nc2sc3c(=O)n(-c4cccc5ccccc45)nnc3c12,41.4% (inactive),-9.11%
CN(c1ccccc1)S(=O)(=O)c1cccc(C(=O)NNC(=O)c2ccncc2)c1,-14.5% (inactive),10.4%
COc1ccccc1C(=O)N/C(=C/c1ccco1)C(=O)Nc1ccc(C(=O)O)cc1,5.03% (inactive),3.35%
CCOC(=O)C(=O)C1C(=O)Nc2ccccc21 (stereo unspecified),5.13% (inactive),3%
COc1cc(NS(=O)(=O)c2ccc(NC(=O)c3ccc(S(=O)(=O)N4CCCCC4)cc3)cc2)ncn1,-5.84% (inactive),-4.25%
Cc1ccc(C(=O)N2CCC(n3nccc3NC(=O)Nc3cccc(F)c3)CC2)cn1,-9.41% (inactive),-4.97%
COc1ccccc1N(C(=O)Cn1nnc2ccccc21)C(C(=O)NCc1ccco1)c1ccc(C)o1 (stereo unspecified),-4.29% (inactive),-5.41%
CCN(Cc1nc2ccccc2c(=O)[nH]1)Cc1cc(=O)oc2cc(C)c(C)cc12,1.77% (inactive),-4.21%
COc1cccc(N2CC(NC(=O)c3ccc4ccccc4c3)CC2=O)c1 (stereo unspecified),-3.62% (inactive),10.2%
O=C(CC1OC(=O)c2ccccc21)NC1CCCCC1 (stereo unspecified),2.15% (inactive),2.66%

Compound,inhibition (stronger effect = higher value),inhibition [1]
COc1ccccc1CCCNC(=O)C1CCC(=O)N(CCN2CCOCC2)C1 (stereo unspecified),1.01% (inactive),-9.27%
Cc1cc(C)c2nc3nc(C)cc(C)c3c(N)c2c1,6.08% (inactive),4.53%
CCC(C)N(C(=O)COC(=O)c1nc(Cl)ccc1Cl)C1CCS(=O)(=O)C1 (stereo unspecified),-10.3% (inactive),-10.3%
CCn1c(CNC(=O)c2ccco2)nnc1SCC(=O)Nc1cccc(F)c1,-8.4% (inactive),-1.57%
O=c1cc(CN2CCN(c3cccc(Cl)c3)CC2)c2cc3c(cc2o1)CCCC3,-11.5% (inactive),1.9%
COc1ccc(-c2ccc(OC(=O)NC3CCS(=O)(=O)C3)cc2)cc1 (stereo unspecified),87.1% (inactive),66.5%
COCCOC(=O)C1=C(C)NC(=O)NC1c1cc2c(cc1Br)OCO2 (stereo unspecified),-3.19% (inactive),0.53%
Cc1ccc(C(=O)N2CCN(S(=O)(=O)N3CCOCC3)CC2)cc1,-7.62% (inactive),-3.45%
CC(C)Cc1ccc(S(=O)(=O)N2CCN(C(=O)c3ccco3)CC2)cc1,1.6% (inactive),-4.13%
C/C(=N/O)c1ccc(N2C(=O)C3C4C=CC(C3C2=O)C2C3C(=O)N(c5ccc(/C(C)=N/O)cc5)C(=O)C3C42)cc1 (stereo unspecified),-4.77% (inactive),-7.58%
Cc1ccc(S(=O)(=O)N(CC(O)CN2C(=O)NC(C)(C)C2=O)c2cccc([N+](=O)[O-])c2)cc1 (stereo unspecified),16.4% (inactive),4.68%
CC/S(CC1CC1(Cl)Cl)=N\S(=O)(=O)c1ccc(C)cc1 (stereo unspecified),-10.6% (inactive),-11.9%
CCOc1cc(NC(=O)CCl)c(OCC)cc1NC(C)=O,90.5% (inactive),98.2%
CC(C)CCOc1ccc(C(=O)C[N+]2(C)CCOCC2)cc1,-6.59% (inactive),4.15%
COC(=O)C(C)N=Cc1ccccc1 (stereo unspecified),-4.31% (inactive),0.46%
O=C(C1CC(=O)N(C2CCCCC2)C1)N1CCN(c2ccccc2)CC1 (stereo unspecified),0.44% (inactive),1.29%
O=[N+]([O-])c1c(NCCO)cc(Sc2nc3ccccc3s2)c2nonc12,95.6% (inactive),96%
O=C(NCc1ccc2c(c1)OCO2)c1cc([N+](=O)[O-])ccc1N1CCOCC1,-1.78% (inactive),-2.18%
COc1ccc(NC(=O)COc2ccc(C(=O)c3ccc(F)cc3)cc2)cc1S(N)(=O)=O,7.84% (inactive),10.7%
N#Cc1ccc(COC(=O)Cn2nnc(-c3ccccc3)n2)cc1,2.69% (inactive),0.73%
O=C(COC(=O)Cc1ccccc1F)NNC(=O)c1ccc(Cl)cc1,-6.06% (inactive),20.8%
CC(=O)Nc1ccc(NC(=O)CSc2nnnn2-c2ccccc2F)cc1,-2.11% (inactive),-2.67%
CC(C)c1nc(CNC(=O)CC2C(=O)NCCN2Cc2ccoc2)cs1 (stereo unspecified),-7.57% (inactive),-8.36%
O=C(CC1SC(=Nc2ccccc2F)N(CCN2CCOCC2)C1=O)Nc1ccc(F)cc1F (stereo unspecified),3.51% (inactive),2.75%
CCc1ccc(-c2cc3c(=O)n(CC(=O)NCCCN4CCN(Cc5ccccc5)CC4)nc(C)n3n2)cc1,99.7% (inactive),99.5%
CO/N=C(/CS(=O)(=O)c1ccc(Br)cc1)c1ccc(OC)cc1,-4.01% (inactive),-5.94%
